Data on seven compounds can be found in PubChem BioAssay (Tox21).

Where “and” joins values, the source holds several entries; their conditions need not be identical. Equal entries are not always repeated. Records with an inconclusive call do not appear. A structure can be active in one record and inactive in another. Calls of active or inactive are those of the source. Unless noted, the call rests on the fitted dose curve.

A short description of assay [1]: Nuclear factor erythroid 2-related factor 2/antioxidant responsive element (Nrf2/ARE) small molecule agonists: qHTS cell viability counter screen in human keratinocytes (AID 1919968; active means well fitted curve in the direction sought with a large enough effect in the repeat runs; an effect the other way counts as inactive or inconclusive; further: nearly all actives have a fitted effect of over 55% in size; further: potency means the concentration at half of the fitted maximal effect). An outline of the steps: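 Stably transfected HaCaT (KeratinoSens), 1,500/well. Test agents in DMSO were applied for 23 h, 37 C/5% CO2. CellTiter-Fluor was incubated 1 h before the fluorescence read.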

Assay [2] in a line: Nuclear factor erythroid 2-related factor 2/antioxidant responsive element (Nrf2/ARE) small molecule agonists: luciferase reporter gene qHTS assay in human keratinocytes (AID 1919969). Further: nearly all actives have a fitted effect of over 35% in size. Further: potency means the concentration at half of the fitted maximal effect. In general terms: Reporter assays use an easily measured gene product as a stand-in for the process of interest.
The target of assay [3] is Gonadotropin-releasing hormone receptor (Homo sapiens) (UniProt P30968). In words: Human gonadotropin-releasing hormone receptor (GnRHR) small molecule agonists, calcium flux assay in GnRHR-HEK293 cells (AID 1920063). Further: nearly all actives have a fitted effect of over 35% in size. The essentials: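 Stable human GnRHR HEK293 line. 18 h plating, then calcium dye for 1 h at 37 C. Agonist-mode compound addition from DMSO stocks; fluorescence monitored 3 min.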
On the technique in general: Calcium flux is commonly read through the fluorescence of an indicator in the cells.

Assay [4] addresses KiSS-1 receptor (Homo sapiens) (UniProt Q969F8). In words: Human kisspeptin (KISS1R) small molecule agonists, calcium flux assay in KISS1R-HEK293 cells (AID 1920064; active means well fitted curve in the direction sought with a large enough effect in the repeat runs; an effect the other way counts as inactive or inconclusive). The essentials: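 After overnight (18 h) culture at 37 C/5% CO2, human KISS1R-HEK293 cells received calcium dye for 1 h, then test compound; emission at 540 nm (excitation 480 nm) was tracked for 3 min.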
A short description of assay [5]: G protein-coupled receptor (GPCR) small molecule agonists, calcium flux assay: HEK293 wild type cell line counter screen (AID 1920065). An outline of the steps: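 Following 18 h incubation at 37 C/5% CO2, plates got calcium dye for 1 h; compounds, ATP or DMSO were then pinned in and fluorescence followed kinetically (480/540 nm).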
Assay [6] is described as follows: p53 small molecule agonists, cell-based qHTS assay with human liver microsomes (AID 1963577). An outline of the steps:
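Fluorescence of the beta-lactamase reporter in p53RE-bla cells, detected with LiveBLAzer substrate (2 h, room temperature, dark), served as the read-out after 16 h compound exposure at 37 C with human liver microsomes and NADPH, each 0.5 mg/mL final.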
A general note: Quantitative high-throughput screening tests each substance at several concentrations.

Assay [7] can be described thus: p53 small molecule agonists, cell-based qHTS assay with rat liver microsomes (AID 1963578). The essentials: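 Cells carrying a p53 response element–beta-lactamase reporter were plated and rested 5 h, then dosed with compound in DMSO plus rat liver microsomes and NADPH, each at 0.5 mg/mL final. After 16 h at 37 C, LiveBLAzer substrate was added for 2 h.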
Assay [8] can be described thus: p53 small molecule agonists, cell-based qHTS assay with human liver microsomes: qHTS cell viability counter screen (AID 1963579). Further: nearly all actives have a fitted effect of over 45% in size. Further: potency means the concentration at half of the fitted maximal effect. The essentials: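 Cytotoxicity counter screen: p53RE-bla, 4,000 cells/well; 5 h settle, 37 C/5% CO2; cpd + HLM 0.5 mg/mL + NADPH 0.5 mg/mL (final); 16 h, 37 C; CellTiter-Glo, 30 min RT, luminescence.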
Assay [9] is described as follows: p53 small molecule agonists, cell-based qHTS assay: qHTS cell viability counter screen (AID 1963581). Further: nearly all actives have a fitted effect of over 45% in size. The essentials: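 qHTS counter screen: 16 h compound exposure at 37 C of p53RE-bla HCT-116 cells (4,000 per well, seeded 5 h prior), cell viability by ATP luminescence.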
Assay [10] is described as follows: p53 small molecule agonists, cell-based qHTS assay (AID 1963582; active means well fitted activation curve with a large enough effect in the signal ratio in the repeat runs, not every such curve was filed as active; the % refers to the signal ratio). An outline of the steps: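 Measured: fluorescence from cleaved LiveBLAzer substrate. System: p53RE-bla cells, 16 h compound treatment at 37 C, 2 h substrate step at room temperature.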
Assay [11] deals with 5-hydroxytryptamine receptor 2A (Homo sapiens) (UniProt P28223). The assay can be described thus: 5-hydroxytryptamine receptor 2A (HTR2A) small molecule antagonists, cell-based qHTS assay (AID 1963586). Further: nearly all actives have a fitted effect of over 45% in size. The essentials: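 CHO cells stably expressing human HTR2A were plated for 18 h at 37 C, then loaded with calcium dye for 1 h. Compounds were preincubated 5 min at room temperature before DOI (4 nM solution) was added. Kinetic fluorescence was read for 3 min.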

The target is the same in assay [12]. In words: 5-hydroxytryptamine receptor 2A (HTR2A) small molecule agonists, cell-based qHTS assay (AID 1963587). Further: nearly all actives have a fitted effect of over 30% in size. An outline of the steps:
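CHO cells stably expressing human HTR2A, plated 18 h, loaded with calcium dye 1 h at 37 C. Agonist mode: compounds added and intracellular calcium fluorescence recorded kinetically for 2 min at 1 sec intervals.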

Assay [13] concerns the target Muscarinic acetylcholine receptor M1 (Homo sapiens) (UniProt P11229). The assay can be described thus: Cholinergic receptor muscarinic 1 (CHRM1) small molecule antagonists, cell-based qHTS assay (AID 1963588). Further: nearly all actives have a fitted effect of over 40% in size. The essentials:
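Compounds were tested at 15 concentrations in three independent runs. Dye-loaded CHRM1-CHO cells were exposed 5 min at room temperature before stimulation by acetylcholine added at 50nM. Intracellular calcium was read kinetically on FDSS for 3 min.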

Assay [14] is described as follows: cAMP Responsive Elements (CRE) small molecule agonists, cell-based qHTS assay (AID 1963590). An outline of the steps:
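Test agents in DMSO were incubated 3 h at 37 C/5% CO2 with CRE-bla HEK 293T cells seeded 18 h earlier; LiveBLAzer B/G FRET substrate was added and read after 2 h at room temperature.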

Assay [15] is described as follows: cAMP Responsive Elements (CRE) small molecule antagonists, cell-based qHTS assay (AID 1963591; active means well fitted inhibition curve with a large enough effect in the signal ratio in the repeat runs, not every such curve was filed as active; the % refers to the signal ratio). An outline of the steps: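 Reporter line CRE-bla HEK 293T in dialyzed-FBS DMEM; cells preincubated 18 h, treated 3 h with compound plus NKH477 (0.25 uM final); LiveBLAzer FRET, 2 h RT.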
The target in assay [16] is Beta-2 adrenergic receptor (Homo sapiens) (UniProt P07550). The assay can be described thus: Adrenergic beta2 receptor (ADRB2) small molecule antagonists, cell-based qHTS assay (AID 1963592). Further: series mostly up to about 92 µM; nearly all actives have a fitted effect of over 50% in size. The essentials: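 Assay format: CHO-ADRB2 cells, 18-20hr seeding at 37C/5% CO2, then compound plus 1nM isoproterenol agonist mix for 0.5hr RT. Homogeneous time-resolved fluorescence cAMP detection after 1hr, expressed as 665/615 nm ratio.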

For assay [17] the target is unchanged. The assay can be described thus: Adrenergic beta2 receptor (ADRB2) small molecule agonists, cell-based qHTS assay (AID 1963593).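 Further: CHO cells stably overexpressing human ADRB2.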 The essentials:
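CHO cells stably over-expressing ADRB2 were plated overnight at 37C, then dosed with compounds plus a stimulation mix containing 100uM IBMX and 25uM Ro-20-1724 for 0.5hr at room temperature. cAMP was measured by HTRF competition, 1hr.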

In assay [18] the target is D(2) dopamine receptor (Homo sapiens) (UniProt P14416). The assay can be described thus: Dopamine D2 receptor (DRD2) small molecule agonists, cell-based qHTS assay (AID 1963594). Further: nearly all actives have a fitted effect of over 35% in size. An outline of the steps: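 HEK293 cells stably expressing human DRD2, pre-treated with PDE inhibitor Ro20-1724 (0.1 mM final) and compound 10 min at room temperature, then stimulated with NKH477 (200nM […]) for 30 min. cAMP read by HTRF (665/620 nm).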

Assay [19] shares this target. In words: Dopamine D2 receptor (DRD2) small molecule antagonists, cell-based qHTS assay (AID 1963595; active means well fitted inhibition curve with a large enough effect in the signal ratio in the repeat runs, with a control signal flat; the % refers to the signal ratio). The essentials: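 HEK293 cells stably expressing DRD2, preincubated with 0.1 mM Ro20-1724 and compounds 10 min, were stimulated with 200 nM NKH477 plus 12 nM quinpirole for 30 min at room temperature; cAMP measured by HTRF (665/620 nm).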
A short description of assay [20]: p53 small molecule agonists, cell-based qHTS assay with rat liver microsomes: qHTS cell viability counter screen (AID 1963580). Further: nearly all actives have a fitted effect of over 45% in size. An outline of the steps: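 Cytotoxicity counter screen: intracellular ATP measured by CellTiter-Glo luminescence in the same wells as the beta-lactamase reporter read, on HCT-116 p53RE-bla cells exposed 16 h at 37 C to compounds with rat liver microsomes and NADPH, each 0.5 mg/mL final.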

Sequence of Muscarinic acetylcholine receptor M1 (Homo sapiens) (P11229 whole entry, looked up): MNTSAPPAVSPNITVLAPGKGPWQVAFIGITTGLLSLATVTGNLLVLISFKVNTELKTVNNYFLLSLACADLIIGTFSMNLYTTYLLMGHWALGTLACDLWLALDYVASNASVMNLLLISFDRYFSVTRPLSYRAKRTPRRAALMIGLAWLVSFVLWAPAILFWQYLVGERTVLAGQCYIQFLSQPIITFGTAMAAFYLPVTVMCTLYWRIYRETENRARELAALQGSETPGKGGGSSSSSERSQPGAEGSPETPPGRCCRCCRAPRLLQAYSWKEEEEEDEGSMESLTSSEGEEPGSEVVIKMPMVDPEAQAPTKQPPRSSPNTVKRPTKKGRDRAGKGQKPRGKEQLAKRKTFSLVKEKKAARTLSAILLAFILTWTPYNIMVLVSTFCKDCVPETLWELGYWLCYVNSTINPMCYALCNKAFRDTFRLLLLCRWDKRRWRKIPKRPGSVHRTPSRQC
Sequence of 5-hydroxytryptamine receptor 2A (Homo sapiens) (P28223 whole entry, looked up): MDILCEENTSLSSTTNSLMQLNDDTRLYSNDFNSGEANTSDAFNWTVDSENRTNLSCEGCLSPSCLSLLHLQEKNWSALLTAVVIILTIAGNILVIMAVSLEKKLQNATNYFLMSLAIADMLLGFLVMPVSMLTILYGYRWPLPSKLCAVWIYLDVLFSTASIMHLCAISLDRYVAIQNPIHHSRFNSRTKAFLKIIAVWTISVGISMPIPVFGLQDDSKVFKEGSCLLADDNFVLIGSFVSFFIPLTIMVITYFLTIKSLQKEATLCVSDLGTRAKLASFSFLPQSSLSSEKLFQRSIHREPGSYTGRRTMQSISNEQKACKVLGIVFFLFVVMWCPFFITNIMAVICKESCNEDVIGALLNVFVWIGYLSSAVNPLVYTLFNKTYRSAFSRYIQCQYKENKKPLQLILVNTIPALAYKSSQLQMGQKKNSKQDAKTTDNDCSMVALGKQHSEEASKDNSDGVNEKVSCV
Sequence of D(2) dopamine receptor (Homo sapiens) (P14416 whole entry, looked up): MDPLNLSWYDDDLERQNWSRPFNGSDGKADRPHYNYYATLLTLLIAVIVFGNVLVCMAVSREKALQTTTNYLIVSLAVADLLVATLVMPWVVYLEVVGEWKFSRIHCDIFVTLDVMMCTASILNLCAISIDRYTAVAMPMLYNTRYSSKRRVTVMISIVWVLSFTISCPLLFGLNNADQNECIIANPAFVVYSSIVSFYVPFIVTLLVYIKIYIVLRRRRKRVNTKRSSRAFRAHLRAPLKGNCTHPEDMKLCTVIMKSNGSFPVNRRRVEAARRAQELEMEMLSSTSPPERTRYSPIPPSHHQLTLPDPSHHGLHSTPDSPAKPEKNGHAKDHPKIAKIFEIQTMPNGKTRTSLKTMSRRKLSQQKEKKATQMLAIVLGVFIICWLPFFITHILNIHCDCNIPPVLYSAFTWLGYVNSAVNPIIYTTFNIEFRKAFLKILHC
Sequence of Beta-2 adrenergic receptor (Homo sapiens) (P07550 whole entry, looked up): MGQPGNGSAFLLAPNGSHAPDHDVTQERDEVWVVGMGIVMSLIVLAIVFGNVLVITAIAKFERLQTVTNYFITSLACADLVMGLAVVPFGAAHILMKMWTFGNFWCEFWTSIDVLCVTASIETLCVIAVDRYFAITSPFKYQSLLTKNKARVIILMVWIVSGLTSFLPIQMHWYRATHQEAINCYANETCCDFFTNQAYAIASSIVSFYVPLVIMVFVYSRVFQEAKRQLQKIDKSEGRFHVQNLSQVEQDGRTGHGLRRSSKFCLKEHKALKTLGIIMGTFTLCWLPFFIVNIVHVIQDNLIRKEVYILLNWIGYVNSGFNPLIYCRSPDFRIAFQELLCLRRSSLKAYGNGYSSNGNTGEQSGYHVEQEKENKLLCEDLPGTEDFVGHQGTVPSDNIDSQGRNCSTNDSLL
Sequence of Gonadotropin-releasing hormone receptor (Homo sapiens) (P30968 whole entry, looked up): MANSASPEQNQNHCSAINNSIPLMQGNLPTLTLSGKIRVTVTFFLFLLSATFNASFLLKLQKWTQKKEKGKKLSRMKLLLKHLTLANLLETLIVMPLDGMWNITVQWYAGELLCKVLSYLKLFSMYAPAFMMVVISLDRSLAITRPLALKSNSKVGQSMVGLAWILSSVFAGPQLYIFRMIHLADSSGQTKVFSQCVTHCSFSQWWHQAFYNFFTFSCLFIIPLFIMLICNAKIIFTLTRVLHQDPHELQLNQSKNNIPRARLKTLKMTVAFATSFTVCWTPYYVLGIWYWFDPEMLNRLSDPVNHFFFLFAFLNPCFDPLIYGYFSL
Sequence of KiSS-1 receptor (Homo sapiens) (Q969F8 whole entry, looked up): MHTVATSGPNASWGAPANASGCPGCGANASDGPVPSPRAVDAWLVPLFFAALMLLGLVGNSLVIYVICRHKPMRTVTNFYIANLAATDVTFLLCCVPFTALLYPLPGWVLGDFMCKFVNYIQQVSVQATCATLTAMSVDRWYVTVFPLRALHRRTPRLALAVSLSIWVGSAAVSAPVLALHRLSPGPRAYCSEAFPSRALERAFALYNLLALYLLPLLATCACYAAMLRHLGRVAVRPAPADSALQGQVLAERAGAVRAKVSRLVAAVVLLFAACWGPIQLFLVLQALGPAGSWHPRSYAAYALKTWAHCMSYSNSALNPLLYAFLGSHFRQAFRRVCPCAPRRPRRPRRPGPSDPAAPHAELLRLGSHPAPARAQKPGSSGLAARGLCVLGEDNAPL

Regarding `CCCCNC(=O)NS(=O)(=O)c1ccc(C)cc1`, the Potency entry in assay [1], in [2], in assay [3], in assay [4], in assay [5] and in assay [6] was “inactive” each time. Also, the Potency result in [7], in assay [8], in [9], in assay [10], in assay [11] and in assay [12] was “inactive” throughout. Also, the Potency result in [13], in [14], in [15], in assay [16], in assay [17] and in assay [18] was “inactive” in each case. Moreover, the Potency entry in [19] was “inactive”.
For the compound `O=C(O)Cc1c[nH]c2ccccc12`, the Potency entry in [1], in assay [2], in assay [3], in assay [4], in assay [5] and in assay [6] was “inactive” in each case. Moreover, the Potency entry in assay [7], in assay [8], in [20], in assay [10], in [11] and in [12] was “inactive” throughout. Besides, the Potency result in assay [13], in assay [14], in [15], in [16], in [17] and in assay [18] was “inactive” each time. For the same compound, the Potency entry in assay [19] is “inactive”.
`CC1=C(/C=C/C(C)=C/C=C/C(C)=C/C(=O)Nc2ccc(O)cc2)C(C)(C)CCC1`: the Potency is 49.8 µM (active) and 13.3 µM (active) in assay [1]; 2.22 µM (active) and 2.11 µM (active) in [2]; 41.8 µM (active) and inactive in assay [8]. Moreover, the Potency result in [3], in assay [4], in assay [5], in assay [6], in [7] and in assay [20] was “inactive” each time. For the same compound, the Potency result in assay [10], in assay [11], in assay [12], in assay [13], in assay [14] and in assay [16] was “inactive” throughout. In addition, the Potency entry in assay [17], in [18] and in assay [19] was “inactive” in each case.
Turning to `CCCCCCOC(C)=O`, the Potency entry in [1], in assay [2], in assay [3], in assay [4], in assay [5] and in [6] was “inactive” throughout. For the same compound, the Potency result in assay [7], in assay [8], in [20], in assay [10], in assay [11] and in [12] was “inactive” throughout. The Potency entry in assay [13], in assay [14], in assay [15], in assay [16], in assay [18] and in assay [19] was “inactive” each time.
As for `CC(C)(Oc1ccc(Cl)cc1)C(=O)O`, the Potency entry in assay [1], in [2], in [3], in assay [4], in assay [5] and in assay [6] was “inactive” each time. Also, the Potency result in assay [7], in assay [8], in assay [20], in assay [10], in assay [14] and in [15] was “inactive” each time. Further, the Potency entry in assay [16], in assay [17] and in [18] was “inactive” in each case.
With `Brc1cc(Oc2cc(Br)c(Br)c(Br)c2Br)c(Br)c(Br)c1Br`, the Potency entry in assay [1], in assay [3], in assay [4], in assay [5], in [6] and in [7] was “inactive” in each case. Also, the Potency entry in assay [20], in assay [10], in assay [11], in assay [13], in assay [14] and in assay [15] was “inactive” in each case. In addition, the Potency result in assay [16], in assay [17], in assay [18] and in assay [19] was “inactive” each time. The Potency in [2] was 68.9 µM (active) and inactive; in assay [8], 20.5 µM (active) and inactive.
Regarding `CCCCCCCCCCCC(=O)OC`, the Potency result in [1], in [2], in [3], in [4], in assay [5] and in assay [6] was “inactive” throughout. The Potency result in assay [7], in assay [8], in [20], in assay [10], in [11] and in assay [12] was “inactive” throughout. The Potency entry in assay [13], in [15], in assay [16], in assay [17] and in [18] was “inactive” in each case.
